# Assay outcomes as filed in PubChem BioAssay.
# FLuc counter = qHTS profiling assay for firefly luciferase inhibitor/activator using purifed enzyme and Km concentrations of substrates (counterscreen for miR-21 project). Potency, µM (highest dose often 57.5 µM), inactives show at the highest dose activity change, negative = inhibition, usual class: inhibitors. AID 588342, 2011. purified FLuc, Km substrates, luminescence inhibition. actives 6.9% (n = 360,000);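 also: plate controls were vehicle for no effect and reference inhibitor for full effect; nearly all actives have a fitted effect of over 55% in size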
# Target sequence (P08659 whole entry, looked up): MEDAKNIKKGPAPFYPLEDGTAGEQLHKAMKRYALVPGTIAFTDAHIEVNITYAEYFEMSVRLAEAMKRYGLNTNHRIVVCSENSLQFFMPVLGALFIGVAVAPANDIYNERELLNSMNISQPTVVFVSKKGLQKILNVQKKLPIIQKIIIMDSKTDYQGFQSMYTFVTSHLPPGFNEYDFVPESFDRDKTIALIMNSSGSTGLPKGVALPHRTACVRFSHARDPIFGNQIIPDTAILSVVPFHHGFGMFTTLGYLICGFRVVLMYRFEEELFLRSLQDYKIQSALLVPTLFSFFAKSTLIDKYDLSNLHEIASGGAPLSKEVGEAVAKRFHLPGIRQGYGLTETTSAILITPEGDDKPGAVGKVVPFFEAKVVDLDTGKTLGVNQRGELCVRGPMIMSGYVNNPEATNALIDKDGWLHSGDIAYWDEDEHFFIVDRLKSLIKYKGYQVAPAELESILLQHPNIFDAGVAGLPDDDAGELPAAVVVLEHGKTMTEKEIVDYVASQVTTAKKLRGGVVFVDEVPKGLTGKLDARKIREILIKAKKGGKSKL
#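 Purified P. pyralis luciferase, 10 nM final, with Km-level 10 uM D-luciferin and 10 uM ATP in 50 mM Tris acetate pH 7.5, 10 mM Mg acetate, 0.01% Tween-20, 0.05% BSA; 6-point qHTS titration about 60 µM downward; luminescence read.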
# SMN2 splice enh = qHTS Assay for Enhancers of SMN2 Splice Variant Expression; AID 1458, 2008; HEK293 SMN2-luciferase splicing reporter, luminescence, 30-36 h; Potency, µM (titrated, usually from 46.1 µM), for inactives: at the top dose activity change, positive = activation, actives largely listed as activators; actives 2.8% (n = 210,000); also: % of control where 0% means no effect; nearly all actives have a fitted effect of over 55% in size
#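 HEK293 cells carry an SMN2 minigene-luciferase reporter in which exon 7 inclusion puts luciferase in frame. Cells were seeded at 2000 cells/well, attached for 10-12 hours, then exposed to compounds for 30-36 hours at 37C before ONE-Glo luminescence.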
# ELG1 genotox = qHTS screen for small molecules that induce genotoxicity in human embryonic kidney (HEK293T) cells expressing luciferase-tagged ELG1. HEK293T ELG1-luciferase reporter, luminescence, 16 h. Potency, µM (titrated, usually from 46 µM), without a hit: at the top dose activity change, positive = activation, hits mostly activators. actives 1.3% (n = 330,000). AID 504466, 2011; also: % of control where 0% means no effect; nearly all actives have a fitted effect of over 60% in size
#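 Luminescence read-out: rising ELG1-luciferase signal, reflecting elevated ELG1 protein under genetic stress, flags genotoxic compounds. Cells were treated for 16 hr at 37 °C before ONE-Glo detection.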
# ELG1 repair inh = qHTS screen for small molecules that inhibit ELG1-dependent DNA repair in human embryonic kidney (HEK293T) cells expressing luciferase-tagged ELG1. actives 2.3% (n = 330,000). HEK293T ELG1-luciferase reporter, luminescence, 16 h; DNA damage induced by 5-fluorouridine. Potency, µM (series often up to 46.1 µM), for the others: top-dose activity change, negative = inhibition, hits mostly inhibitors; also: % is scaled to controls: 0 for no effect and ±100 for the full control effect; nearly all actives have a fitted effect of over 55% in size
#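 Cells (2,000 per well) received 5-fluorouridine plus test compound or DMSO and were incubated 16 hr at 37 °C, 5% CO2. Luciferase activity was read by luminescence 30 min after ONE-Glo addition; signal suppression marked inhibition of damage-induced ELG1 function.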
# NPC1 prom act = qHTS Assay for NPC1 Promoter Activators | actives 2.4% (n = 320,000) | Potency, µM (highest dose often 9.22 µM), inactives show at the top dose activation, usual class: activators | AID 485313, 2010 | Huh7 NPC1 promoter luciferase reporter, 24 h; also: % of control where 0% means no effect; nearly all actives have a fitted effect of over 60% in size
#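 Stably transfected Huh7 (NPC1 promoter→luciferase), 1500 cells/well in Opti-MEM + 10% FBS, 2 h settle, then compound 24 h at 37 °C. Luminescence after 10 min with Amplite reagent.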
# Rab9 prom act = qHTS Assay for Rab9 Promoter Activators; Huh7 Rab9 promoter-luciferase reporter, luminescence, 24 h; Potency, µM (series often up to 9.22 µM), without a hit: top-dose activation, negative = inhibition, most hits filed as activators; actives 2.8% (n = 320,000); also: % of control where 0% means no effect; nearly all actives have a fitted effect of over 60% in size
#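 Measured in stably transfected Huh7 cells bearing a Rab9 promoter–luciferase construct: 24 h compound treatment at 37 °C, followed by luminescence detection.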
# An asterisk follows results filed as active; ? = inconclusive; . = not tested or not shown; [ ] = another dose, or the depositor's remark. Most compounds without a hit are left out; they make up all but 9.3% or so of the library. Calls follow the shape of the dose curve; as a rule, active = well fitted curve in the direction sought with a large enough effect; inconclusive = small, poorly fitted or top-dose-only effect, or another doubt; inactive = no such curve, though single readings can be large; an effect the other way counts as inactive or inconclusive. Potency is read from the fitted curve at half-maximal effect.
SMILES,FLuc counter,SMN2 splice enh,ELG1 genotox,ELG1 repair inh,NPC1 prom act,Rab9 prom act
Cc1cccc2sc(NC(=O)c3ccc(OCC4CCCO4)cc3)nc12 (stereo not given),10.7µM*,2.8%,6.4%,6.2%,26.7%,-3.0%
CCOC(=S)SCc1cn2ccc(C)cc2n1,23.9µM*,-31.4%,0.1%,7.9%,-3.6%,-0.4%
Cc1ccc(C(=O)Nc2nnc(COc3ccccc3)s2)cc1,1.4%,.,4.1%,-0.9%,1.1%,-7.7%
CCc1ccc(/C=C2\SC(=S)N(CCCC(=O)Nc3ccccn3)C2=O)cc1,15.1µM*,-57.3%,-0.9%,-18.4%,-21.3%,-20.2%
COc1ccc(C(=O)CNc2ccc3ccccc3c2)cc1,?,13.0%,?,?,21.2%,17.5%
COc1ccccc1C(=O)Nc1ccc(OCC(=O)N2C(C)CCCC2C)cc1 (stereo not given),8.49µM*,.,2.5%,-7.6%,1.0%,8.5%
CCN(CC)c1ccc(/C=C2\SC(=O)N(C(C)C)C2=O)o1,19µM*,.,-21.3%,?,28.2%,27.2%
CC(C)CCSc1nc2ccccc2[nH]1,10.7µM*,14.1µM*,?,?,3.55µM*,3.55µM*
CCc1cc(C(=O)N2CCCC(CNC(=O)c3ccc(-c4ccccc4)cc3)C2)no1 (stereo not given),12µM*,.,-4.7%,?,-3.5%,27.2%
Cc1cccnc1NC(=O)C1COc2ccccc2O1 (stereo not given),-2.4%,-7.8%,8.6%,3.3%,-2.2%,-1.4%
Fc1ccc(-c2ccc(CNCc3ccccn3)o2)cc1,23.9µM*,.,?,?,27.3%,5.1%
Cc1ccccc1C(=O)NC(=S)Nc1sc2c(c1C#N)CCCC2,19µM*,-4.0%,0.1%,?,-2.0%,-0.7%
CCCn1c(SCC(=O)NCc2cccs2)nc2c1c(=O)n(C)c(=O)n2C,-0.1%,8.5%,-2.7%,9.0%,-3.1%,0.3%
COc1ccc2c(c1)CCc1c(C(=O)N3CC4(C)CC3CC(C)(C)C4)noc1-2 (stereo not given),-1.9%,-16.8%,-6.8%,?,-2.0%,-7.0%
Cc1ccccc1C(=O)N1CCN(c2ccc(NC(=O)c3cccc(OC(C)C)c3)cc2)CC1,-1.6%,.,-25.5%,16.4µM*,-13.0%,-17.7%
CCS(=O)(=O)Nc1cc(-c2cn3ccc(C)cc3n2)ccc1C,12µM*,?,.,.,.,.
O=C(COc1ccc(S(=O)(=O)Nc2ccccc2)cc1)N1CCOCC1,-1.5%,4.7%,2.4%,-0.1%,4.5%,-5.5%
Cc1ccc(-n2c(SCC(=O)N3CCOCC3)nnc2-c2ccncc2)cc1,0.0%,-12.8%,-1.4%,-7.1%,1.5%,-6.2%
Cc1ccc(-n2cc(CNC(C)c3cnn(C)c3)c(-c3ccc(F)cc3)n2)cc1 (stereo not given),?,-11.3%,-11.2%,4.1%,-0.6%,-7.1%
CCCCn1c(SCc2cccc([N+](=O)[O-])c2)nc2ccsc2c1=O,-2.4%,-46.0%,-7.5%,?,-4.3%,-4.7%
Cc1ccc(C)c(N2CCN(C(=O)c3ccc4c(c3)c(C)c(C)n4C)CC2)c1,0.8%,.,-4.8%,?,-4.1%,-3.9%
O=C(Nn1cnc2ccccc2c1=O)c1ccc(Br)cc1,?,.,14.7%,?,15.1%,-5.1%[1.84 µM]
COc1ccc(/C=C2/SC(=S)N(CCC(=O)O)C2=O)cc1,5.36µM*,-13.1%,-4.0%,17.5%,-8.0%,-12.1%
CC(NS(=O)(=O)c1ccc(Br)cc1)C(N)=O (stereo not given),-1.2%,6.2%,-0.1%,0.1%,-3.8%,-0.8%
O=C(c1ccc2c(c1)N(Cc1ccccc1F)C(=O)c1ccccc1S2(=O)=O)N1CCCCCC1,-0.8%,-4.3%,.,.,.,.
SMILES,FLuc counter,SMN2 splice enh,ELG1 genotox,ELG1 repair inh,NPC1 prom act,Rab9 prom act
CCOC(=O)c1c(C)[nH]c(C(=O)COC(=O)C2CC2C)c1C (stereo not given),3.38µM*,?,2.59µM*,?,3.55µM*,3.16µM*
CC(OC(=O)c1cc(-c2cccnc2)nc2ccccc12)C(=O)Nc1ccc2ccccc2c1 (stereo not given),-1.9%,-1.1%,-6.9%,18.4µM*,-0.4%,-1.6%
CC1CN(C2=N/C(=C/c3ccc4c(c3)OCO4)C(=O)N2)CC(C)O1 (stereo not given),-6.0%,.,-8.4%,20.6µM*,-0.4%,0.2%
COc1ccccc1/C=C/C=N/n1c(-c2ccccn2)n[nH]c1=S,16.9µM*,.,?,?,18.2%,?
Cc1cccc(-n2ncc3c(Nc4ccc(F)cc4)ncnc32)c1,?,11.2µM*,14.6µM*,?,?,2.51µM*
COc1cccc(C(=O)NCC(=O)OCc2ccc(F)cc2Cl)c1,16.9µM*,-2.3%,0.9%,14.4%,0.4%,-6.8%
O=C(O)c1nc2cc(Cl)c(Cl)cc2[nH]c1=O,.,-10.5%,.,.,.,.
Cc1ccc(F)cc1N=Cc1c(O)c2ccccc2oc1=O,?,.,3.4%,3.8%,-4.7%,1.8%
O=C(CCn1c(=S)[nH]c2cc3c(cc2c1=O)OCO3)N1CCc2ccccc2C1,-0.3%,3.1%,-7.0%,-16.1%,1.1%,2.3%
Cc1cccc(N2CCN(S(=O)(=O)c3cc4c(cc3Cl)NC(=O)CO4)CC2)c1C,5.9%,.,4.2%,9.4%,-5.3%,-0.1%
Cn1c(CNC(=O)Nc2ccccc2Cl)nnc1SCc1ccccc1,-1.5%,-18.3%,-3.2%,0.0%,7.6%,-3.3%
O=C(NC1=NCCS1)c1ccc(C(F)(F)F)cc1,10.7µM*,.,?,?,2.82µM*,15.1%[1.84 µM]
COc1ccc(-c2nnc(SCC#N)o2)cc1,-6.8%,-9.7%,?,?,0.0%,1.4%
Cc1cccc(Nc2nc(N)c([N+](=O)[O-])c(N3CCOCC3)n2)c1,-0.9%,?,0.7%,?,0.8%,-10.3%
CCN(C(=O)COC(=O)c1cn(-c2ccccc2)nc1-c1ccccc1)C1CCS(=O)(=O)C1 (stereo not given),23.9µM*,10.5%,4.8%,5.5%,-3.4%,-0.8%
CC(C)CC(NS(=O)(=O)c1ccc2c(c1)oc(=O)n2C)C(=O)NC1CCCc2ccccc21 (stereo not given),1.7%,-6.3%,-1.4%,5.0%,-1.8%,4.4%
Cc1csc(NC(=O)c2nc(-c3ccccc3)n(-c3ccccc3)n2)n1,-2.1%,-6.3%,-6.5%,14.6µM*,-1.9%,-4.2%
O=c1oc(Nc2ccccc2Cl)nc2ccccc12,15.1µM*,?,20.6µM*,?,3.55µM*,?
COc1cc(NC(=O)c2ccc3c(c2)OCCO3)ccc1NC(=O)c1cccs1,5.36µM*,20.4%,2.4%,4.4%,18.4%,18.1%
Cc1cc(C)c2cc(CN(CCO)C(c3nnnn3Cc3ccc(F)cc3)C(C)C)c(=O)[nH]c2c1 (stereo not given),5.3%[2.3 µM],4.9%,-7.2%,5.17µM*,0.6%,-3.6%
